Bioassay records from PubChem BioAssay.
PI5P4K alpha inh: inhibitors of human PI5P4K alpha; max response, %; PI5P4Kalpha enzyme, ADP-Glo luminescence, 60 min; hits give low values; P48426; hit rate 1.2% among 330,000; AID 652105; active means max response of -50% or lower; inconclusive means between -30% and -50%; inactive means -30% or higher; further: value at the top dose of about 77 µM
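Enzyme plus substrate dispensed, test compounds pinned in, then ATP (5 microM final) added. After 60 min at RT, ADP-Glo reagent 1 for 45 min and reagent 2 for 30 min preceded luminescence imaging.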
PGK inhibitor: T. brucei PGK inhibition; hit rate 0.043% among 380,000; PGK/GAPDH coupled, Kinase-Glo luminescence, 60 min; P07378; Potency, µM (doses to about 57.5 µM), actives largely listed as inhibitors; AID 602233; further: nearly all actives have a fitted effect of over 60% in size
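Luminescent ATP detection (Kinase-Glo Plus) follows a 60-minute room-temperature incubation, with wells lacking PGK as controls. Buffer: 100 mM TEA (pH 7.6), 5 mM MgCl2, 0.01% Tween-20. Coupling enzyme GAPDH (100 nM final) supplies unstable 1,3-BPG in-well.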
Tb PFK inh: inhibitors of T. brucei phosphofructokinase; hit rate 0.17% among 330,000; Potency, µM (highest dose often 57.5 µM), actives largely listed as inhibitors; O15648; AID 485367; T. brucei PFK, ADP-Glo luminescence; further: nearly all actives have a fitted effect of over 60% in size
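Luminescent ADP detection (ADP-Glo, two-step: ATP depletion then ADP-to-ATP conversion for luciferase) reported PFK activity after 45 min room-temperature reaction of 1.25 nM enzyme with 0.5 mM F6P and 0.1 mM ATP at pH 8.0.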
Pin1 inh: human Pin1 inhibition | Q13526 | Pin1 FP peptide displacement, HiFluor488, 10 min | Potency, µM (doses to about 115 µM), usual class: inhibitors | hit rate 0.009% among 390,000 | AID 504891; active means well fitted inhibition curve with a large enough effect in the polarisation, with a control signal flat, not every such curve was filed as active; inconclusive means small, poorly fitted or top-dose-only effect, or effect the other way, or a change in a side signal; inactive means no such curve, though single readings can be large or run the other way; the % refers to the polarisation
Target sequence (Q13526 whole entry, looked up): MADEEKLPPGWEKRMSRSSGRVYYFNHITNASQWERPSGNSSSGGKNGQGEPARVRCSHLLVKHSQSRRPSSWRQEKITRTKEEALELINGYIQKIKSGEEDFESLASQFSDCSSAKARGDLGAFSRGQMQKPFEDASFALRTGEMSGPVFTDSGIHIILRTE
PI4K2A inh: blocks human PI4K2A kinase activity | purified PI4K2A, ADP-Glo luminescence, 1 h; hits give low values | Q9BTU6 | hit rate 0.13% among 420,000 | activity change, negative = inhibition, % at 76.9 µM | AID 1346378; in the data active means activity change below about -50%; inconclusive means mostly about -30% to -49%
Target sequence (Q9BTU6 whole entry, looked up): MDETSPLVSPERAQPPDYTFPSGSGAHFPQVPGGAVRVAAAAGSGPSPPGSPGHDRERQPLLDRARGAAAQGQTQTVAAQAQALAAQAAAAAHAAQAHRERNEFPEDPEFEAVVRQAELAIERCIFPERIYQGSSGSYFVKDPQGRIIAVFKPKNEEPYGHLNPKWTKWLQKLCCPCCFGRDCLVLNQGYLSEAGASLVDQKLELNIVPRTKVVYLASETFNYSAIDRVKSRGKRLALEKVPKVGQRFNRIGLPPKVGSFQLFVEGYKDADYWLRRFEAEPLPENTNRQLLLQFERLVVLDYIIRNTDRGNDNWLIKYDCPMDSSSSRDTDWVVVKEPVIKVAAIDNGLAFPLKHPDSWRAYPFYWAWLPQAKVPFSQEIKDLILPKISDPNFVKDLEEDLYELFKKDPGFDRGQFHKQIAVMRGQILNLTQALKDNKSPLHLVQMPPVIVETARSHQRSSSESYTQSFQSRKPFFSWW
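Compounds are screened against recombinant PI4K2A using PI as substrate and ATP, the latter dispensed at 300 microM. Reactions run one hour at ambient temperature before ADP-Glo detection; full inhibition defined by wells lacking enzyme.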
Large screens that a line does not name were inactive; ! = repeats disagree. Only a selection was taken, and hits are over-represented in it overall. Unless noted, the call rests on the fitted dose curve; in most records, active means well fitted curve in the direction sought with a large enough effect; inconclusive means small, poorly fitted or top-dose-only effect, or another doubt; inactive means no such curve, though single readings can be large; an effect the other way counts as inactive or inconclusive.

COc1ccc(N2C(=O)C3CC=C(Cl)CC3C2=O)cc1 (stereo unspecified)	none (no result: PI5P4K alpha inh, PGK inhibitor)
Cn1c(=O)c(C(=O)COC(=O)c2cc(-c3ccco3)nc3ccccc23)c(N)n(Cc2ccccc2)c1=O	none (no result: PI5P4K alpha inh, PGK inhibitor, Pin1 inh, PI4K2A inh)
CC(C)OC(=O)c1cccc(C(=O)Nc2cccc(NC(=O)c3cccc(C(=O)OC(C)C)n3)n2)n1	none
COC(=O)C1=C(C)N(CCCC(=O)O)C(=O)NC1c1cccc2ccccc12 (stereo unspecified)	PI5P4K alpha inh -71 (no result: Tb PFK inh)
COC(=O)c1ccc(NC(=O)C(=O)c2cccn2C)cc1	PI5P4K alpha inh -53, PI4K2A inh -82
Nc1nc2c(c(=O)[nH]1)C(c1ccccc1)C1=C(N2)c2ccccc2C1=O (stereo unspecified)	none
C=CCn1c(=O)[nH]c2nc3cc(N=CN(C)C)c(C)cc3nc2c1=O	Pin1 inh inconclusive
COc1ccc(/C=C2\SC(N)=NC2=O)cc1Br	PI5P4K alpha inh -51
CCn1cc2nc(SCc3cc(C)ccc3C)n(Cc3ccc(Cl)cc3)c(=O)c2n1	none (no result: PI5P4K alpha inh, Tb PFK inh)
N/C(=N\OC(=O)c1ccc(Cl)cc1)c1ccccn1	PGK inhibitor inconclusive, PI4K2A inh -70 (no result: PI5P4K alpha inh)
O=C1Nc2ccccc2/C1=N\N=C\c1ccc(O)c(O)c1	PI5P4K alpha inh -56, Pin1 inh inconclusive
COc1cc(C(c2sc3nc(C)nn3c2O)N2CCC3(CC2)OCCO3)cc(OC)c1OC (stereo unspecified)	PI5P4K alpha inh -50
CCCCCCCCCCCCCCCC[n+]1cccc2ccccc21	PI5P4K alpha inh -59, Pin1 inh inconclusive
COc1ccc(OC)c(C2CC(=O)N3CN(c4ccccc4F)CSC3=C2C#N)c1 (stereo unspecified)	PI5P4K alpha inh -94
Cc1ccc(C(=O)NN2C(=O)c3ccc(S(=O)(=O)c4ccc(C(=O)O)cc4)cc3C2=O)cc1	none
CCCCCCCCC[n+]1cccc2c3ccccc3ccc21	none
CCCN(CC(=O)Nc1ccc(F)c(F)c1F)CC(=O)Nc1c(Cl)cccc1Cl	none
O=C(NCc1ccccc1)C(c1ccc(C(F)(F)F)cc1)n1c(=O)c(-c2ccco2)nc2ccccc21 (stereo unspecified)	PI5P4K alpha inh inconclusive (no result: PGK inhibitor, Tb PFK inh, Pin1 inh)
COc1cccc(NC(=O)Cc2ccccc2)c1	none
Cc1cc(C(=O)N/N=C2\CC(=O)c3ccccc32)c(C)n1-c1ccc(F)cc1	PI5P4K alpha inh -64, Pin1 inh inconclusive
CCCC1=NN2C(=N)/C(=C\c3ccc(SCc4ccco4)o3)C(=O)N=C2S1	PI5P4K alpha inh -56, Tb PFK inh inconclusive, Pin1 inh inconclusive
COc1ccc2c(c1)CC/C(=C/c1ccco1)C2=O	none
COc1cc2c(C#N)c(N3CCCC3)nc(N)c2c(N)n1	PGK inhibitor inconclusive, Pin1 inh inconclusive, PI4K2A inh -55.4!
O=C(N/N=C/c1ccc(-c2ccc(S(=O)(=O)Nc3ncccn3)cc2)o1)c1cc2ccccc2cc1O	PI5P4K alpha inh -84.4, PGK inhibitor inconclusive, Pin1 inh inconclusive, PI4K2A inh inconclusive
Nc1c(C(=O)c2ccccc2)sc2snc(SCC(=O)c3ccccc3)c12	Pin1 inh inconclusive
Nc1nc(Nc2cccc(Cl)c2)nc(NCCO)c1[N+](=O)[O-]	PI5P4K alpha inh -63
CCOC(=O)C1=CN(CC)CCC1=O	none (no result: Tb PFK inh)
Cc1ccc(C(=O)O/N=C(\N)c2ccccn2)c(C)c1	PI5P4K alpha inh -57, PGK inhibitor 16µM, Tb PFK inh inconclusive, PI4K2A inh -85
CC(C)CSc1n[nH]c(=S)s1	PI5P4K alpha inh -51.7
COc1ccc(-n2nc(C(=O)NCC(=O)NCCCN3CCC(C)CC3)c3ccccc3c2=O)cc1Cl	none
CC(=O)c1cc(-c2ccccc2)n(CCC(=O)NC2CCC(C)CC2)c1C (stereo unspecified)	none
CC(C)(C)C1CCc2c(C(=O)NNC(=O)/C=C/C(=O)O)csc2C1 (stereo unspecified)	PI5P4K alpha inh -69
COc1ccccc1C(=O)Oc1ccc2c(c1)O/C(=C\c1ccncc1)C2=O	PI5P4K alpha inh -57, Pin1 inh inconclusive
CC(=O)Nc1ccc2c(c1)C(=O)c1ccccc1C2=O	none
Cc1ccccc1/C=N/Nc1ccnc2cc(Cl)ccc12	PI5P4K alpha inh -75
O=C(NC1CCCCC1)C(c1ccc(-c2ccccc2)cc1)n1c(=O)c(-c2ccco2)nc2ccccc21 (stereo unspecified)	PI5P4K alpha inh -92.0 (no result: PGK inhibitor, Tb PFK inh, Pin1 inh)
CC(=O)Oc1ccc2c(c1)O/C(=C\c1ccncc1)C2=O	PI5P4K alpha inh -53, Pin1 inh inconclusive
O=C(Nc1ccc2nc(-c3ccco3)c(-c3ccco3)nc2c1)NC1CC1	PI5P4K alpha inh -75, PGK inhibitor inconclusive, PI4K2A inh inconclusive (no result: Pin1 inh)
CCCOc1ccc(/C=C2\SC(N)=NC2=O)cc1OC	none (no result: PGK inhibitor)
COc1ccc(-n2sc3ccccc3c2=O)cc1	PI5P4K alpha inh -89 (no result: Tb PFK inh, Pin1 inh)
Oc1c(Br)cc(Br)cc1/C=N/NC(=S)N[C@H]1CC2C=CC1C2 (stereo partly specified)	PI5P4K alpha inh -89
Cc1ccc(/C(N)=N/OC(=O)Cc2cccs2)cc1	none
CCCCN1CC2([N+](=O)[O-])C=CC(=O)C([N+](=O)[O-])(C1)C2CC(=O)c1ccccc1 (stereo unspecified)	none
Cc1n[nH]c(=S)n(/N=C/c2cccc([N+](=O)[O-])c2)c1=O	none
COc1ccc(Nc2nc3ccccc3n3cnnc23)cc1Cl	none
Cc1cc(-c2[nH]nc3c2C(c2cccc(O)c2)C(C#N)=C(N)O3)c(C)s1 (stereo unspecified)	none (no result: PI5P4K alpha inh)
CC[n+]1c(/C=C/N(C)c2ccccc2)oc2ccc(Cl)cc21	none
COc1ccc(NC(=O)c2ccc(N3C(=O)C4CC=C(Cl)CC4C3=O)cc2)cc1 (stereo unspecified)	PI5P4K alpha inh -51
N#C/C(=C\c1ccc(OCc2ccccc2)cc1)C(N)=O	PI5P4K alpha inh -63.0
COc1cc(/C=N/Nc2nncn2N)ccc1OCc1c(C)no[n+]1[O-]	none
N/C(=N\OC(=O)c1ccccc1Cl)c1ccccn1	PGK inhibitor inconclusive, Tb PFK inh inconclusive, PI4K2A inh -51 (no result: PI5P4K alpha inh)
Cc1cc(N2C(=O)C(O)=C(C(=O)c3ccco3)C2c2cccc(Oc3ccccc3)c2)no1 (stereo unspecified)	PI5P4K alpha inh -68.5, Pin1 inh inconclusive
O=c1cc(-c2ccccc2Cl)oc2c([N+](=O)[O-])c(O)cc(O)c12	PI5P4K alpha inh -96
N#C/C(=C/c1ccc(-c2ccc(S(N)(=O)=O)cc2)o1)c1nc2ccccc2s1	PI5P4K alpha inh -53, Pin1 inh inconclusive
C=CC(=O)N1CCCC(Nc2nc(Nc3ccc(N(C)C(=O)CC)cc3C)nc3nc[nH]c23)C1 (stereo unspecified)	none
COc1ccc2c(c1)OC[C@H]1[C@H]2N2C(=O)c3ccc(C)cc3NC(=O)[C@@]2(C)[C@H]1c1ccccc1	none
NC(=O)C1CCN(CC(=O)Nc2ccc3c(c2)OCO3)CC1	none (no result: Tb PFK inh, Pin1 inh)
Cc1cc(=O)c2ccccc2n1Cc1ccccc1	none
CC/C(=C\C(=O)c1ccncc1)Nc1ccc(O)cc1	PI4K2A inh -50
